Among the data in PubChem BioAssay AID1346378 (National Center for Advancing Translational Sciences (NCATS), 2018) are activity change, negative = inhibition values, retold here.

Molecules are shown by their SMILES. The campaign covered roughly 420,000 compounds. About 540 (0.13%) were called active. Rule as the data show it: active = activity change below about -50%; inconclusive = mostly about -30% to -49%; inactive = weaker than that. Only a selection was taken, and actives are over-represented in it overall.

Phosphatidylinositol 4-kinase type 2-alpha (Homo sapiens), sequence (Q9BTU6 whole entry, looked up): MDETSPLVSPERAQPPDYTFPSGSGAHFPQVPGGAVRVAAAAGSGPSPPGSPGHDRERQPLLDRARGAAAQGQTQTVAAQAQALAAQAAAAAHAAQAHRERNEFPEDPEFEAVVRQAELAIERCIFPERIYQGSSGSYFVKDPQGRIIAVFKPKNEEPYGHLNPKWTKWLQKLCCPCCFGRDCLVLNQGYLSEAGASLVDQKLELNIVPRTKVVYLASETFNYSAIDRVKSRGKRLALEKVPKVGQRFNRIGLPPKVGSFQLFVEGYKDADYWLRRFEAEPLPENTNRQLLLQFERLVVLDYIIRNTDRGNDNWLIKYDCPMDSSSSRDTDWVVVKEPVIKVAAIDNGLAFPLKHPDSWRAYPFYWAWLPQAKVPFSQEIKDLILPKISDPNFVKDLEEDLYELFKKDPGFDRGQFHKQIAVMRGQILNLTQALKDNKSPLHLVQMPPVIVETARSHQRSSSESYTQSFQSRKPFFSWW

The test has as its target Phosphatidylinositol 4-kinase type 2-alpha (Homo sapiens) (UniProt Q9BTU6). Kind of test: qHTS for small molecular inhibitors of PI4K2A.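 Also: -100% = wells without enzyme as full effect.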 To be noted: purified PI4K2A, ADP-Glo luminescence, 1 h; at 76.9 µM, stronger effect = lower value. From the text:
The phosphatidylinositol 4-phosphate (PI4P) is emerging as a key regulator of lipid transfer in ER-membrane contact sites. The four different phosphatidylinositol 4-kinase (PI4K) enzymes generate PI4P in different membrane compartments supporting distinct cellular processes many of which are crucial for the maintenance of cellular integrity but also hijacked by intracellular pathogens. The goal of this screening project is to search for small molecular inhibitors of PI4K2A based on a high throughput screening strategy.The ADP-Glo assay was used as a starting point to develop a miniaturized version for HTS applications. To implement the HTS screen, the PI4K ADP-Glotrade mark Kinase assay (Promega, V9102) was miniaturized for the 1536-well format used at NCGC.
For the robotic screening, the ADP-Glo assay using the ADP-Glotrade mark Kinase Assay kit from Promega was miniaturized and optimized on 1536-well white solid bottom plates (Greiner Bio-one). The substrate, 1.2 mM PI, prepared in the assay buffer (40mM Tris pH7.5, 20mM MgCl2, 1mM EGTA, 0.4% Triton X-100, 0.5mM DTT, 0.5mg/ml BSA) and PI4K2A enzyme, diluted also in the assay buffer to 4ug/mL, were dispensed onto the plates in equal volumes (1microl/well), pinned with 23 nL/well tested compounds or control followed by dispensation of 1microl/well 300microM ATP. The plates were incubated for one hour. Then, 2 µL/well of ADP-Glo reagent was added and incubated for 40 minutes. Next, 4microL/well of Kinase Detection Buffer was added to the plates and incubated for additional 40 minutes. All incubation steps were performed at ambient temperature. The resulting luminescence signal was measured on Viewlux plate reader (PerkinElmer). Adenosine, a partial non-specific inhibitor, was used as a positive control at 100microM final concentration to assess the assay's quality and plate-to-plate reproducibility. We also used "no enzyme" control to gauge the assay's maximal potential inhibition (IC100).
Regarding `Cc1nn2c(=O)cc(COC(=O)c3cccc(NC(=O)COc4ccccc4Cl)c3)nc2s1`, the activity change, negative = inhibition is 3.91% (inactive). Next, `O=C1/C(=C\c2ccc([N+](=O)[O-])cc2)CS(=O)(=O)C/C1=C/c1ccc([N+](=O)[O-])cc1`: -53% (active). For `CCOC(=O)c1[nH]c(C)c(CCC(=O)N2CCN(c3ccccc3)CC2)c1C`, the activity change, negative = inhibition is -2.94% (inactive). Regarding `Cn1c(-c2ccco2)nc2cc3ccccc3cc21`, the activity change, negative = inhibition was -59.4% (active). Next, `CCc1ccc2ncc3c(-c4ccc(C)cc4)nn(CC(=O)NCc4ccccc4)c3c2c1`: 8.2% (inactive); `CCCn1c(=O)c2[nH]c(-c3ccc(OCC(=O)NCCN)cc3)nc2n(CCC)c1=O`: -1.34% (inactive). Next, `Cc1nnc(C(=O)NC(C)(C)c2nc(C(=O)NCc3ccc(F)cc3)c(O)c(=O)n2C)o1`: -1.36% (inactive); `CCOCCCn1c(SCC(=O)Nc2ccc(CC)cc2)nc2ccccc2c1=O`: 2.57% (inactive). In the case of `O=C(NCC(c1cccnc1)N1CCc2ccccc21)c1cccc(C(F)(F)F)c1` (configuration not stated), the activity change, negative = inhibition is -0.743% (inactive).

In the case of `Cn1c(=O)c2c(-c3ccccc3Br)n(Cc3ccccc3)cc2n(C)c1=O`, the activity change, negative = inhibition was -1.93% (inactive). Next, `Cc1cc(C)cc(-n2ccnc2SCC(=O)Nc2nc3ccccc3s2)c1`: -3.54% (inactive); `COc1cc(CNC(=O)c2cc3n(n2)CCCN(Cc2cccc(F)c2)C3=O)cc(OC)c1OC`: -0.346% (inactive); `O=C(CC1C(=O)N(c2ccccc2)C(=O)N1CCc1cccs1)Nc1ccc(F)cc1` (configuration not stated): 3.68% (inactive).

Consider `COc1cc(/C=C/C(N)=O)cc(OC)c1OC`, for which the activity change, negative = inhibition was -0.706% (inactive). The result for `COc1ccc(-c2cc(=O)oc3cc(OCC(=O)N[C@@H](Cc4c[nH]c5ccccc45)C(=O)O)ccc23)cc1` reads -51.9% (active); that for `CCOCCn1ccc2c(OCC(=O)NCc3ccc(C)cc3)cccc2c1=O`, -5.41% (inactive); that for `CC(C)(C)c1ccc(C(=O)NCC(c2ccc(Cl)cc2)N2CCOCC2)cc1` (configuration not stated), 1.67% (inactive). The result for `Cc1ccccc1NC(=O)c1cc2c([nH]c1=O)CC(C)(C)CC2=O` reads -0.508% (inactive). The result for `C[C@@H]1CCC[C@H](C)N1CCCC(O)(c1ccccc1)c1ccccn1` (some centres not stated) reads -1.64% (inactive); that for `CSc1ccccc1N1CCN(CCCCCC(=O)NC2CCCc3ccccc32)CC1` (configuration not stated), 3.17% (inactive); that for `CCOC(=O)c1cccc(NS(=O)(=O)c2cc(-c3cnc(C)o3)ccc2OC)c1`, -9.3% (inactive). Take `Cc1cc(C)cc(OCC(=O)Nc2nc(-c3ccc(F)cc3)ns2)c1`: the activity change, negative = inhibition is -6.03% (inactive). Next, `O=C(Cn1c(=O)n(Cc2cccs2)c(=O)c2cccnc21)Nc1ccc(F)cc1`: -2.3% (inactive); `CCOC(=O)c1c(C)[nH]c(C)c1S(=O)(=O)NCC(=O)NCc1cccc(C)c1`: -4.08% (inactive); `CCOc1ccc(NC(=O)CSc2c3c(nc4ccccc24)CCCC3)cc1`: -3.16% (inactive).

As to `CCOc1ccc(N/C=C/C(=O)c2ccccc2)cc1`, the activity change, negative = inhibition was -50.8% (active).

`CCC(=O)Nc1cccc(-c2nc3cc(C)ccc3o2)c1`: the activity change, negative = inhibition was -9.07% (inactive).

Turning to `Cc1ccc(Cl)cc1NC(=O)C(C)n1nnc2sc(-c3ccccc3)cc2c1=O` (configuration not stated), the activity change, negative = inhibition is 3.33% (inactive). The result for `CCS(=O)(=O)N1CCc2cc(C(=O)NCc3ccc(OC)cc3)ccc21` reads -0.384% (inactive). The result for `O=C(CSc1nnc(-c2ccccc2F)o1)Nc1cccc(C(F)(F)F)c1` reads 2.53% (inactive). Regarding `COc1ccc(CNC(=O)c2cc3cccc(OC)c3oc2=O)cc1`, the activity change, negative = inhibition was 3.69% (inactive). `NNC(=O)c1cnn(-c2ccccc2)c1C(F)(F)F`: the activity change, negative = inhibition was 3.06% (inactive). Turning to `COc1cccc(C(=O)c2cc3ccc(O)cc3oc2=O)c1`, the activity change, negative = inhibition was -61.7% (active). The result for `O=C(CC1Oc2ccccc2NC1=O)NCc1ccc(F)cc1` (configuration not stated) reads -3.94% (inactive). The result for `CCC(C(=O)Nc1cccc(-c2nc3cccnc3s2)c1C)c1ccccc1` (configuration not stated) reads 6.98% (inactive); that for `Cc1ccc(NC(=O)Cn2cnc3nc4c(cc3c2=O)CCCC4)cc1Cl`, 2.6% (inactive). The result for `COc1cccc(C(=O)NC(=O)Nc2ccc(-c3cc(C(F)(F)F)nn3-c3ccccc3)cc2)c1` reads -3.82% (inactive); that for `CC(C)Sc1oc(-c2cccs2)nc1S(=O)(=O)c1ccc(Cl)cc1`, 2.5% (inactive). For the compound `COC(=O)CN1C(=O)CSc2ccc(S(=O)(=O)Nc3cc(C)ccc3C)cc21`, the activity change, negative = inhibition was -1.14% (inactive). The result for `CCCCCn1c(=O)[nH]c2cc(C(=O)Nc3ccc(F)cc3)ccc2c1=O` reads 3.49% (inactive); that for `CC(=O)/C(C)=N/O`, -0.649% (inactive); that for `CCN(C(=O)Cn1cc(S(=O)(=O)N2CCN(c3ccccc3F)CC2)c2ccccc2c1=O)c1ccc(C)c(C)c1`, -1.44% (inactive).
